Results published in PubChem BioAssay AID1347150 (National Center for Advancing Translational Sciences (NCATS), 2019).
Inconclusive results are not listed. Active and inactive are the calls of the source. The call rests on the fitted dose curve; in most records, active means well fitted curve in the direction sought with a large enough effect; inconclusive means small, poorly fitted or top-dose-only effect, or another doubt; inactive means no such curve, though single readings can be large or run the other way. Numbered stars: 1 amine (or outer) side, 2 acyl side, 3 side chain; on linkers, the order of the positions; unused ones are H or OH. Bridge positions count the residues as written; N and C are the ends. Square brackets hold non-standard residues; d marks the D form. Peptide text beside a SMILES is read from it. I, II: the chains in the order shown. Actinocin(9to1) = Cc1c2oc3c(C)ccc(C(=O)[*:1])c3nc-2c(C(=O)[*:2])c(N)c1=O; aThr = C[C@H](O)[C@H](N)C(=O)O; NMeV = CN[C@H](C(=O)O)C(C)C; Sar = CNCC(=O)O

tested on: Zika virus NS2B-NS3 protease (linked); test: Optimization screen NINDS AMC qHTS for Zika virus inhibitors: Linked NS2B-NS3 protease assay; details: recombinant linked NS2B-NS3 protease, AMC fluorogenic substrate; series mostly up to 52.5 µM; activity change, negative = inhibition: at the top concentration
Outline: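 Linked NS2B-NS3 construct (NS2B hydrophilic domain joined to NS3 protease by GGGGSGGGG linker), 1 nM, preincubated 15 min with compound in 10 mM Tris-HCl pH 8.0, 0.01% Tween 20. 10 microM Bz-Nle-KRR-AMC (Km 18.3 µM) added; 15-min fluorescence change fitted to 4-parameter Hill equation.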

Activity change, negative = inhibition, inactive:
COc1c(C)c2c(c(O)c1C/C=C(\C)CCC(=O)O)C(=O)OC2 -3.86%
CC(C)C[C@@H](NC(=O)[C@H](Cc1ccccc1)NC(=O)c1cnccn1)B(O)O -1.73% [at 114 µM]
CC1O[C@@H](O[C@@H]2C(O)C[C@H](O[C@@H]3C(O)C[C@@H](OC4CC[C@@]5(C)C6CC(O)[C@@]7(C)C(C8=CC(=O)OC8)CC[C@@]7(O)C6CC[C@@H]5C4)OC3C)OC2C)CC(O)[C@H]1O (some centres not stated) 4.73%
OC(c1cc(C(F)(F)F)nc2c(C(F)(F)F)cccc12)C1CCCCN1 (configuration not stated) 9.63%
Cc1c2oc3c(C)ccc(C(=O)N[C@@H]4C(=O)N[C@@H](C(C)C)C(=O)N5CCC[C@@H]5C(=O)N(C)CC(=O)N(C)[C@@H](C(C)C)C(=O)O[C@H]4C)c3nc-2c(C(=O)N[C@@H]2C(=O)N[C@@H](C(C)C)C(=O)N3CCC[C@@H]3C(=O)N(C)CC(=O)N(C)[C@@H](C(C)C)C(=O)O[C@H]2C)c(N)c1=O (I: [aThr]V[dP][Sar][NMeV] / II: [aThr]V[dP][Sar][NMeV]; ester I:1-I:C, II:1-II:C; linker I:N-II:N via Actinocin(9to1)) -35.3%
CN1CCN(C(=O)CCN2C(=O)/C(=C\c3ccccc3F)SC2=S)CC1 9.29% [at 114 µM]
CC(=O)Nc1ccc([C@H](C)C(=O)Nc2ncc(C(C)C)s2)cc1 7.38%
